Experimental data: paper PMC5540273 (PLoS ONE, 2017)

Columns and labels:
Details in all cases: concentration: 1 μM, replicates: in singlicate; n = 1
PIK3C2G = test system: PIK3C2G
PIK3CA = test system: PIK3CA
PIK3CB = test system: PIK3CB
PIK3CD = test system: PIK3CD
PIK3CG = test system: PIK3CG
PIK4CB = test system: T1, PIK4CB
T1 construct: gene PI4KB

PIKFYVE = test system: PIKFYVE
PIM1 = test system: PIM1
PIM2 = test system: PIM2
PIM3 = test system: PIM3
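Further: KINOMEscan kinase panel screen.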

SMILES	%Inh (PIK3C2G) [%]	%Inh (PIK3CA) [%]	%Inh (PIK3CB) [%]	%Inh (PIK3CD) [%]	%Inh (PIK3CG) [%]	%Inh (PIK4CB) [%]	%Inh (PIKFYVE) [%]	%Inh (PIM1) [%]	%Inh (PIM2) [%]	%Inh (PIM3) [%]
O=C(Nc1cccc(-c2nn3ccccc3c2-c2ccnc(Nc3cccc(C(F)(F)F)c3)n2)c1)c1c(F)cccc1F [GSK292658]	22	0	0	0	0	8	1	0	0	0
O=C(O)C(F)(F)F.O=C(O)C(F)(F)F.O=c1[nH]ccc2nc(N[C@@H]3CCCNC3)nc(Nc3ccc(S(=O)(=O)N4CCOCC4)cc3)c12 [GSK2177277]	0	0	0	0	80	59	69	97.5	98.8	99.8
O=c1[nH]cc(-c2ccc(N3CCOCC3)cc2)c2sc(-c3cn[nH]c3)cc12 [GSK2276055]	0	21	11	3	21	8	31	77	51	67
Cc1ccc(C(=O)Nc2ccc(Nc3ccnc4cc(-c5nccs5)ccc34)cc2O)cc1.Cl [GW494702]	23	0	0	0	0	30	0	0	6	0
COc1cc(Nc2nccc(N3CCC(NC(=O)c4cc5ccccc5s4)C3)n2)cc(OC)c1OC (stereo not drawn) [GSK1379760]	0	0	0	14	0	0	6	16	0	3
Cc1ccc(C(=O)N2CC[C@@H](O)C2)cc1-n1c(C)cc(OCc2ccc(F)cc2F)c(Br)c1=O	0	0	0	0	0	0	28	0	7	1
O=C(Nc1cccc(-c2nn3ccccc3c2-c2ccnc(Nc3cccc(F)c3)n2)c1)c1c(F)ccc(F)c1Cl [GSK357952]	21	0	0	0	0	24	0	10	0	0
CCS(=O)(=O)c1ccc(OC)c(Nc2nccc(-c3c(-c4cccc(NC(=O)c5c(F)cccc5F)c4)nn4ncccc34)n2)c1 [GSK326180]	0	0	0	0	3	7	0	0	0	0
CC(=O)Nc1nc2cnc(Nc3cc(NC(=O)c4cccc(C5(C#N)CC5)c4Cl)ccc3C)nc2s1	27	0	12	14	0	0	0	2	4	0
